Source: PMC11062922 (Nature Chemical Biology, 2023)

What was measured:
Parameters in all cases: species or system human, MV4-11 + K-562 + COLO205 + SK-N-BE2 + OVCAR-8
ABCD3 = conditions: read-out: apparent Kd; compound concentrations: 100 nM and 1000 nM (sheet 'Samples'), CATDS: 4.0800331971119997E-3; n = 1
ACOX3 = conditions: read-out: apparent Kd; compound concentrations: 100 nM and 1000 nM (sheet 'Samples'), CATDS: 4.2441767473343E-3; n = 1
GRAMD1A = conditions: read-out: apparent Kd; compound concentrations: 100 nM and 1000 nM (sheet 'Samples'), CATDS: 3.9512769472384501E-3; n = 1
MAP3K3 = conditions: read-out: apparent Kd; compound concentrations: 100 nM and 1000 nM (sheet 'Samples'), CATDS: 4.1000911479265297E-3; n = 1
PGK1 = conditions: read-out: apparent Kd; compound concentrations: 100 nM and 1000 nM (sheet 'Samples'), CATDS: 0.13034020177251299; n = 1
ACVRL1 = conditions: read-out: apparent Kd; compound concentrations: 100 nM and 1000 nM (sheet 'Samples'), CATDS: 0.20940846784164599; n = 1
SNRNP200 = conditions: read-out: apparent Kd; compound concentrations: 100 nM and 1000 nM (sheet 'Samples'), CATDS: 1.8625825044313801E-2; n = 1
FN3KRP = conditions: read-out: apparent Kd; compound concentrations: 100 nM and 1000 nM (sheet 'Samples'), CATDS: 2.5837856545343801E-2; n = 1
TTN = conditions: read-out: apparent Kd; compound concentrations: 100 nM and 1000 nM (sheet 'Samples'), CATDS: 1.2755516587496201E-2; n = 1
SMG1 = conditions: read-out: apparent Kd; compound concentrations:100 nM and 1000 nM (sheet 'Samples'); n = 1
ACLY = conditions: read-out: apparent Kd; compound concentrations: 100 nM and 1000 nM (sheet 'Samples'), CATDS: 2.7002269039485799E-2; n = 1
GARS = conditions: read-out: apparent Kd; compound concentrations: 100 nM and 1000 nM (sheet 'Samples'), CATDS: 2.4594129373340799E-2; n = 1
PFKP = conditions: read-out: apparent Kd; compound concentrations: 100 nM and 1000 nM (sheet 'Samples'), CATDS: 2.5253779658022699E-2; n = 1
CLK3 = conditions: read-out: apparent Kd; compound concentrations: 100 nM and 1000 nM (sheet 'Samples'), CATDS: 3.87460825135853E-2; n = 1
AGPS = conditions: read-out: apparent Kd; compound concentrations: 100 nM and 1000 nM (sheet 'Samples'), CATDS: 9.2169061942303496E-2; n = 1
MAP4K4 = conditions: read-out: apparent Kd; compound concentrations: 100 nM and 1000 nM (sheet 'Samples'), CATDS: 1.6227318274317299E-2; n = 1
PSMC3 = conditions: read-out: apparent Kd; compound concentrations: 100 nM and 1000 nM (sheet 'Samples'), CATDS: 3.1956932095177297E-2; n = 1
GSPT1;GSPT2 = conditions: read-out: apparent Kd; compound concentrations: 100 nM and 1000 nM (sheet 'Samples'), CATDS: 3.5728111751545999E-2; n = 1
SLC25A6;SLC25A4 = conditions: read-out: apparent Kd; compound concentrations: 100 nM and 1000 nM (sheet 'Samples'), CATDS: 2.6658773348472799E-2; n = 1
SMC2 = conditions: read-out: apparent Kd; compound concentrations: 100 nM and 1000 nM (sheet 'Samples'), CATDS: 2.55109529885677E-2; n = 1

## Cn1ncc2c(N)ncnc21 [SKF-18267]
ABCD3
  potency estimated from few doses: 1270 nM
ACOX3
  potency estimated from few doses: 1160 nM
GRAMD1A
  potency estimated from few doses: 1380 nM
MAP3K3
  potency estimated from few doses: 1260 nM

## COc1cccc2c(-c3ccncc3)c(-c3ccc(F)cc3)nn12 [GW468513X]
PGK1
  potency estimated from few doses: 62.3 nM

## FC(F)(F)c1ccc(-c2ncn(CCCN3CCOCC3)c2-c2ccncc2)cc1 [SB-217780]
ACVRL1
  potency estimated from few doses: 1630 nM

## COc1cc(Nc2nccc(-c3cnn4ncccc34)n2)cc(OC)c1 [GW801372X]
SNRNP200
  potency estimated from few doses: 1540 nM

## CCN(CC)Cc1ccc(Nc2nccc(-c3cnn4ncccc34)n2)cc1 [GW780056X]
FN3KRP
  potency estimated from few doses: 618 nM

## CCn1c(-c2cccnc2O)nc2cnccc21 [SB-736715]
TTN
  potency estimated from few doses: 1870 nM

## CC(=O)N[C@@H](Cc1ccc(OP(=O)(O)O)cc1)C(=O)N[C@H]1CCC(=O)N2CCC[C@@H](C(=O)NCc3ccc(Cl)cc3)N2C1=O [RO0325308-000]
SMG1
  potency estimated from few doses: 121 nM

## Cl.Cl.NC(CNC(=O)c1cc(Br)c(-c2ccnc3[nH]ccc23)s1)c1ccccc1.NC(CNC(=O)c1cc(Br)c(-c2ccnc3[nH]ccc23)s1)c1ccccc1 (centres unmarked) [GSK1322949A]
ACLY
  potency estimated from few doses: 1570 nM
GARS
  potency estimated from few doses: 2030 nM
PFKP
  potency estimated from few doses: 1880 nM

## NCC(NC(=O)c1cc(-c2cn[nH]c2)c(-c2ccnc3[nH]ccc23)s1)c1ccccc1.NCC(NC(=O)c1cc(-c2cn[nH]c2)c(-c2ccnc3[nH]ccc23)s1)c1ccccc1.O=C(O)C(F)(F)F.O=C(O)C(F)(F)F (centres unmarked) [GSK1325775A]
CLK3
  potency estimated from few doses: 907 nM

## COc1ccc(-c2cc3c(N)ncnc3o2)cc1 [GW642138X]
AGPS
  potency estimated from few doses: 2180 nM

## NS(=O)(=O)c1ccc(NC=C2C(=O)Nc3ccc4ncsc4c32)cc1 [GW589933X]
MAP4K4
  potency estimated from few doses: 2140 nM

## Cn1cc(C2=C(c3ccc(OC[C@@H](O)CO)cc3)C(=O)NC2=O)c2ccccc21 [RO3208546-000]
PSMC3
  potency estimated from few doses: 2090 nM

## CCC(CC)(CC)n1cnc2c(N)ncnc21 [SKF-97620]
GSPT1;GSPT2
  potency estimated from few doses: 655 nM
SLC25A6;SLC25A4
  potency estimated from few doses: 1430 nM
SMC2
  potency estimated from few doses: 1640 nM
